Results on 37 molecules are retold here after PubChem BioAssay (NCI).

This is part of a sample that, as a whole, favours compounds with a hit. Of some 83,000 tested, about 20% had one in any assay.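 Results are percent growth after 48 hours of single-concentration exposure. 100 means growth as in untreated cells, lower positive values show inhibition; negative values down to -100 show cell death.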 Activity calls are given as the source filed them. Rule for the calls: active = growth percent below 10; inactive = the rest.

The subject of the first assay is MDA-MB-231 breast. The assay can be described thus: NCI-60 one-dose screen, 48 h (100 = growth as untreated, 0 = no growth, -100 = all killed). Particulars: 10 µM unless noted.
Consider `Cc1sc2c(c1C)C(c1ccc(Cl)cc1)=N[C@@H](CC(=O)NCCCCCNC(=O)COc1ccc(C3CCC(=O)NC3=O)cc1)c1nnc(C)n1-2` (stereo not given in full), for which the growth was 5.01% (active).

With `N/C(=N\c1nc2ccccc2s1)NC(=O)Nc1ccc(Cl)cc1Cl`, the growth was -83.4% (active). Turning to `CC1=C(C#N)C2=NNCC(c3ccccc3)=NN2C(c2ccccc2)=C1`, the growth was 105% (inactive).

The subject of the next assay is RXF 393 renal. Described as above. Particulars: 10 µM unless noted.
On to `CCCSc1nc(Nc2ccc(S(N)(=O)=O)cc2)c(C#N)c(-c2ccc(Cl)cc2)n1`, for which the growth is -43.4% (active). On the same count and under the same terms, to `CCCCSc1nc(Nc2ccc(S(N)(=O)=O)cc2)c(C#N)c(-c2ccc(Cl)cc2)n1` belongs 16.8% (inactive); to `Cn1cc(-c2cc3nc(-c4cn(C)c5ncccc45)cc(N)n3n2)c2ccccc21`, -50.4% (active).

Regarding `Cc1ccc(C2=NN(c3nc(-c4cc5ccccc5oc4=O)cs3)C(c3ccc(C)cc3)C2)cc1` (stereo not given), the growth was 103% (inactive).

As for `Cc1ccc2c(c1)nc(-c1ccccc1)n2CC(=O)N=Nc1c(O)[nH]c2ccc(Br)cc12`, the growth was -79.9% (active). For `O=C(Cn1nc(-c2ccccc2)ccc1=O)N/N=C/c1ccc(N2CCOCC2)cc1`, the growth is 111% (inactive). The same measure, in the same setting: to `O=C(NN1C(=O)/C(=C/C=C/c2ccc([N+](=O)[O-])o2)SC1=S)c1ccc(Cl)cc1` belongs -92.1% (active); to `CCCCSc1nc(Nc2ccc(S(N)(=O)=O)cc2)c(C#N)c(-c2cc(OC)c(OC)c(OC)c2)n1`, 32.8% (inactive); to `COc1cc2c3c(n(CCCN4CCC[C@@H]4CO)c(=O)c2cc1OC)-c1cc2c(cc1C3=O)OCO2`, -66.5% (active). For the molecule `Cn1cc(-c2cc(N)n3nc(-c4cn(C)c5ncc(Br)cc45)cc3n2)c2cc(Br)cnc21`, the growth was 23.1% (inactive).

With `Cn1cc(-c2cc(N)n3nc(-c4c[nH]c5ccccc45)cc3n2)c2cccnc21`, the growth was 29.6% (inactive). On the same count and under the same terms, to `CN(C)c1nc(NCCNS(=O)(=O)c2ccc(C3=Nc4c(N)nc(N)nc4NC(c4ccccc4)C3)cc2)nc(Nc2ccc(F)cc2)n1` (stereo not given) belongs 13.4% (inactive); to `COc1ccc(-c2ccc(SCC(=O)NCCc3ccc(S(N)(=O)=O)cc3)nn2)cc1`, 80.2% (inactive).

Take `O=C(CCN1C(=O)/C(=C/c2ccc(F)cc2)SC1=S)N1CCOCC1`: the growth is 47.7% (inactive).

Regarding `Cc1cc2nc3c4ccccc4n(CC4=NCCN4)c3nc2cc1C`, the growth is -67.2% (active). On the same count and under the same terms, with `Cc1ccc(C(=O)NN2C(=O)/C(=C/C=C/c3ccc([N+](=O)[O-])o3)SC2=S)cc1` the figure was -90% (active); with `Cc1cc2nc3c([nH]c2cc1C)c1ccc(=O)cc1n3CCN(C)C`, 57.8% (inactive); with `N/C(=N\c1nc2ccccc2s1)NC(=O)Nc1c(Cl)cccc1Cl`, 80.8% (inactive). Take `Brc1ccc(-c2n(Cc3ccc4ccccc4c3)c(-c3ccccc3)c(-c3ccccc3)[n+]2Cc2ccc3ccccc3c2)cc1`: the growth was -69.6% (active).

With `C=C1CC[C@@H]2[C@]3(C)COC(c4cn[nH]c4-c4ccc(Br)cc4)O[C@@H]3CC[C@@]2(C)[C@@H]1C/C=C1/C(=O)OCC1O` (stereo not given in full), the growth was -89.1% (active). With `COc1ccc(-c2nc3cc(C)ccc3n2CC(=O)N=Nc2c(O)[nH]c3ccc(Br)cc23)cc1`, the growth is -52.7% (active). The same measure, in the same setting: to `CC12CC[C@@H]3[C@]4(C)COC(c5cn[nH]c5-c5cccc(Br)c5)O[C@@H]4CC[C@@]3(C)[C@@H]1CC(C1=CCOC1=O)O2` (stereo not given in full) belongs 6.19% (active); to `COc1c(F)ccc(C(=O)Nc2ccc3nc(NC(=O)C4CCCN(S(=O)(=O)c5ccc(C#N)cc5)C4)sc3c2)c1F` (stereo not given), 46.7% (inactive). The same measure, in the same setting: with `COc1ccc2c(c1)c(-c1cc3nc(-c4cn(C)c5ncccc45)cc(N)n3n1)cn2C` the figure was -77.3% (active); with `CC(=O)c1cc(C(=O)c2ccccc2)n2c1ccc1ccccc12`, 93.1% (inactive). Still for that read-out and setting: to `COc1ccc2[nH]c(=O)c(CSc3nccc(-c4ccc(OC)c(OC)c4)n3)cc2c1` belongs -13.7% (active); to `COc1ccc(NC(=O)Cn2c3c(sc2=O)[C@H]2[C@@H](O)[C@@H](O)[C@H](O)[C@@H]2CS3)cc1`, 114% (inactive); to `C=C1CCC2C3(C)COC(c4cccs4)OC3CCC2(C)C1CC(Sc1ccccc1)C1=CCOC1=O` (stereo not given), 107% (inactive). As for `CC1CN(c2oc(-c3ccc([N+](=O)[O-])cc3)nc2C#N)CC(C)O1` (stereo not given), the growth is 108% (inactive). With `Cc1occc1C(=O)NN1C(=O)/C(=C/C=C/c2ccc([N+](=O)[O-])o2)SC1=S`, the growth is -88.1% (active). For the molecule `N=C1N=C(SCc2nc3ccccc3[nH]2)NC(=O)/C1=C/c1ccc(Cl)cc1`, the growth is 113% (inactive). With `O=C(NN1C(=O)/C(=C/C=C/c2ccc([N+](=O)[O-])o2)SC1=S)c1ccccc1O`, the growth was -94.5% (active). Same read-out and setting: to `COc1ccc(-c2nc3cc(C)ccc3n2CC(=O)N=Nc2c(O)[nH]c3ccc(Cl)cc23)cc1` belongs -63.2% (active); to `COC1=C[C@]23CCC(=O)N2CCc2cc4c(cc2[C@@H]3[C@@H]1OC(=O)[C@H](C)O)OCO4`, 5.61% (active). In the case of `Cc1sc2c(c1C)C(c1ccc(Cl)cc1)=N[C@@H](CC(=O)NCCCCCNC(=O)COc1ccc(C3CCC(=O)NC3=O)cc1)c1nnc(C)n1-2` (stereo not given in full), the growth is 45.3% (inactive). `N/C(=N\c1nc2ccccc2s1)NC(=O)Nc1ccc(Cl)cc1Cl`: the growth is -84% (active). With `CC1=C(C#N)C2=NNCC(c3ccccc3)=NN2C(c2ccccc2)=C1`, the growth is 131% (inactive).
